Several values for one entry are separate records, joined by “and”; a condition that tells them apart may be missing. Equal entries are not always repeated. Out of some 5,500 compounds screened, about 2,000 (36%) were called active. About 18% were inconclusive and are not listed. No stated cut-off is given here; in the data, active means normalized growth mostly below about 0.91 (no sharp cut-off); inconclusive means no clear call, values can overlap the other calls; inactive means mostly above about 0.92. This is one part of the list.
Test: chemical genetic growth profiling, strain panel (AID 1159580);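 further: tested at 20 µM; growth read once vehicle control cultures reached saturation at 30 °C; 1 = growth at the plate median or of vehicle wells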
Details: S. cerevisiae deletion strains, growth OD

Measured: normalized growth

CC(Oc1ccccc1)C(=O)N[C@@H]1C(=O)N2[C@@H]1SC(C)(C)[C@@H]2C(=O)O (some centres not stated)
inactive: locus YAL013W, strain DEP1, stronger effect = lower value 1.01 | locus YAL021C, strain ccr4, stronger effect = lower value 1 | locus YAL026C, strain drs2, stronger effect = lower value 1.01 | locus YAL030W, strain snc1, stronger effect = lower value 0.987 | locus YBL061C, strain skt5, stronger effect = lower value 1 | locus YBR009C, strain hhf1, stronger effect = lower value 0.997 | locus YBR021W, strain FUR4, stronger effect = lower value 0.999 | locus YBR023C, strain chs3, stronger effect = lower value 0.998 | locus YBR171W, strain sec66, stronger effect = lower value 0.984 | locus YBR229C, strain ROT2, stronger effect = lower value 1.01 | locus YBR231C, strain swc5, stronger effect = lower value 0.995 | locus YBR279W, strain paf1, stronger effect = lower value 1.01 | locus YCL011C, strain gbp2, stronger effect = lower value 0.988 | locus YCL016C, strain dcc1, stronger effect = lower value 0.988 | locus YCL029C, strain bik1, stronger effect = lower value 1.04 | locus YCL061C, strain MRC1, stronger effect = lower value 0.998 | locus YCL069W, strain vba3, stronger effect = lower value 0.981 | locus YCR088W, strain abp1, stronger effect = lower value 0.995 | locus YDL005C, strain med2, stronger effect = lower value 0.999 | locus YDL035C, strain GPR1, stronger effect = lower value 1.01 | locus YDL040C, strain nat1, stronger effect = lower value 0.995 | locus YDL074C, strain BRE1, stronger effect = lower value 1.01 | locus YDL101C, strain DUN1, stronger effect = lower value 1.02 | locus YDL134C, strain PPH21, stronger effect = lower value 1.02 | locus YDL185W, strain tfp1, stronger effect = lower value 1.02 | locus YDL192W, strain arf1, stronger effect = lower value 1.02 | locus YDR001C, strain nth1, stronger effect = lower value 0.994 | locus YDR069C, strain doa4, stronger effect = lower value 1 | locus YDR101C, strain arx1, stronger effect = lower value 1.01 | locus YDR137W, strain rgp1, stronger effect = lower value 1 | locus YDR150W, strain NUM1, stronger effect = lower value 1.01 | locus YDR159W, strain sac3, stronger effect = lower value 1.02 | locus YDR162C, strain NBP2, stronger effect = lower value 1.02 | locus YDR195W, strain ref2 1 | locus YDR297W, strain sur2, stronger effect = lower value 0.994 | locus YDR318W, strain mcm21, stronger effect = lower value 1.03 | locus YDR334W, strain swr1, stronger effect = lower value 0.995 | locus YDR335W, strain msn5, stronger effect = lower value 0.996 | locus YDR388W, stronger effect = lower value 1.02 | locus YDR392W, strain spt3, stronger effect = lower value 0.947 | locus YDR502C, strain sam2, stronger effect = lower value 1.01 | locus YEL003W, strain gim4, stronger effect = lower value 0.993 | locus YEL037C, strain rad23, stronger effect = lower value 0.997 | locus YEL061C, strain CIN8 (second series), stronger effect = lower value 0.988 | locus YEL061C, strain CIN8, stronger effect = lower value 1.01 | locus YER015W, strain faa2, stronger effect = lower value 1 | locus YER016W, strain bim1, stronger effect = lower value 1 | locus YER110C, stronger effect = lower value 1.03 | locus YER111C, strain swi4, stronger effect = lower value 1.01 | locus YER155C, strain BEM2 (second series), stronger effect = lower value 0.994 | locus YER155C, strain BEM2, stronger effect = lower value 0.998 | locus YER167W, strain BCK2, stronger effect = lower value 1.01 | locus YFR010W, strain ubp6, stronger effect = lower value 0.997 | locus YGL078C, strain dbp3, stronger effect = lower value 1.02 | locus YGL086W, strain mad1, stronger effect = lower value 1.01 | locus YGL167C, strain pmr1, stronger effect = lower value 0.999 | locus YGL173C, strain kem1, stronger effect = lower value 1.01 | locus YGL227W, strain vid30, stronger effect = lower value 0.988 | locus YGL240W, strain doc1, stronger effect = lower value 1 | locus YGL248W, strain PDE1, stronger effect = lower value 1.01 | locus YGL253W, strain hxk2, stronger effect = lower value 0.994 | locus YGR078C, strain PAC10, stronger effect = lower value 1.01 | locus YGR135W, strain pre9, stronger effect = lower value 1.02 | locus YGR229C, strain SMI1, stronger effect = lower value 0.999 | locus YGR252W, strain gcn5, stronger effect = lower value 0.994 | locus YHR013C, strain ard1, stronger effect = lower value 0.984 | locus YHR027C, strain rpn1, stronger effect = lower value 0.999 | locus YHR030C, strain SLT2, stronger effect = lower value 1.01 and 1.04 | locus YHR079C, strain IRE1 (second series), stronger effect = lower value 1.02 | locus YHR079C, strain IRE1, stronger effect = lower value 0.999 | locus YHR094C, strain hxt1, stronger effect = lower value 1.02 | locus YHR129C, strain ARP1, stronger effect = lower value 1.01 | locus YHR142W, strain chs7, stronger effect = lower value 0.979 | locus YHR200W, strain rpn10, stronger effect = lower value 1.02 | locus YIL066C, strain RNR3, stronger effect = lower value 1.01 | locus YIL073C, strain SPO22, stronger effect = lower value 1.06 | locus YIL125W, strain kgd1, stronger effect = lower value 1.01 | locus YIR030C, strain dcg1, stronger effect = lower value 1.02 | locus YJL092W, strain hpr5, stronger effect = lower value 0.993 | locus YJL095W, strain BCK1 (second series), stronger effect = lower value 0.995 | locus YJL095W, strain BCK1, stronger effect = lower value 1.04 | locus YJL115W, strain asf1, stronger effect = lower value 0.999 | locus YJL129C, strain trk1, stronger effect = lower value 1 | locus YJL134W, strain LCB3, stronger effect = lower value 1.01 | locus YJL154C, strain vps35, stronger effect = lower value 0.991 | locus YJL164C, strain tpk1, stronger effect = lower value 0.999 | locus YJL166W, strain qcr8, stronger effect = lower value 0.986 | locus YJL168C, strain set2, stronger effect = lower value 1.02 | locus YJL187C, strain SWE1 (second series), stronger effect = lower value 1.02 | locus YJL187C, strain SWE1, stronger effect = lower value 0.997 | locus YJR043C, strain POL32, stronger effect = lower value 1.01 | locus YJR066W, strain TOR1, stronger effect = lower value 0.966

— PubChem BioAssay AID1159580 (chemical genetic matrix, 2015)
